This is part of a sample that, as a whole, favours compounds with a hit. Of some 83,000 tested, about 20% had one in any assay.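 Percent growth is the endpoint: 0 to 100 indicates growth inhibition (40 means 60% inhibition), 0 means no net growth, and negative values indicate cell death.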 Values without a mark were called inactive. Calls of active or inactive are those of the source. How the source made its calls: active means growth percent below 10; inactive means the rest.
Experiments:
Assay in all cases: NCI-60 one-dose screen, 48 h (100 = growth as untreated, 0 = no growth, -100 = all killed)
[1] = system: HCT-15 colon; details: 10 µM
[2] = system: SNB-75 CNS; details: 10 µM
[3] = system: SNB-19 CNS; details: 10 µM
[4] = system: U251 CNS; details: 10 µM
[5] = system: PC-3 prostate; details: 10 µM
[6] = system: SK-MEL-5 melanoma; details: 10 µM
[7] = system: UACC-62 melanoma; details: 10 µM unless noted
[8] = system: LOX IMVI melanoma; details: 10 µM
[9] = system: SK-MEL-28 melanoma; details: 10 µM
[10] = system: EKVX NSCLC; details: 10 µM
[11] = system: SN12C renal; details: 10 µM
[12] = system: UO-31 renal; details: 10 µM
[13] = system: TK-10 renal; details: 10 µM unless noted
[14] = system: ACHN renal; details: 10 µM
[15] = system: CAKI-1 renal; details: 10 µM
[16] = system: A498 renal; details: 10 µM
[17] = system: CCRF-CEM leukemia; details: 10 µM
[18] = system: HT29 colon; details: 10 µM
[19] = system: SK-MEL-2 melanoma; details: 10 µM
[20] = system: HL-60(TB) leukemia; details: 10 µM

SMILES	growth [1]	growth [2]	growth [3]	growth [4]	growth [5]	growth [6]	growth [7]	growth [8]	growth [9]	growth [10]	growth [11]	growth [12]	growth [13]	growth [14]	growth [15]	growth [16]	growth [17]	growth [18]	growth [19]	growth [20]
Cc1cc(C(C)(C)c2ccc(O)c(C)c2)ccc1O	93.9%	73.7%	100%	86.6%	123%	88%	79.3%	85.3%	100%	85.2%	89.9%	79%	98.9%	88.7%	84.7%	102%	127%	–	–	–
CC(=O)Nc1c2sscc-2n(C)c1=O	-100% (active)	-98.3% (active)	-100% (active)	-100% (active)	–	-100% (active)	-99.2% (active)	-98.3% (active)	–	-98.8% (active)	-98.5% (active)	-100% (active)	-100% (active)	-100% (active)	-100% (active)	-100% (active)	-58.3% (active)	-76.2% (active)	-76% (active)	–
COc1ccc(/C=C(\C)[N+](=O)[O-])cc1OC	0.0541% (active)	56.5%	99.8%	–	–	54.6%	32.7%	-58.7% (active)	-67.2% (active)	–	39.9%	-83% (active)	-69.2% (active)	-59.9% (active)	-84.4% (active)	–	-16.4% (active)	-67% (active)	21.4%	-38.4% (active)
O=[N+]([O-])c1ccc(N(CCO)CCO)c2c1no[n+]2[O-]	–	-39.3% (active)	-17.9% (active)	-69.2% (active)	-5.95% (active)	-73.9% (active)	-41.6% (active)	-26.5% (active)	-8.85% (active)	-9.06% (active)	-4.84% (active)	7.25% (active)	-13.4% (active)	-12.3% (active)	-11.9% (active)	–	-38% (active)	-78.6% (active)	-16.3% (active)	–
CC[C@@]1(O)C[C@H](OC2CC(N(C)C)C(O)C(C)O2)c2c(cc3c(c2O)C(=O)c2c(O)ccc(O)c2C3=O)[C@H]1C(=O)OC (some centres not stated)	-43% (active)	-88% (active)	-36.9% (active)	-90.8% (active)	–	-100% (active)	-91.4% (active)	-85.1% (active)	–	-47.8% (active)	-42.7% (active)	-64.7% (active)	-50.4% (active)	-88.4% (active)	-71.8% (active)	–	-30.1% (active)	-20.5% (active)	-57.1% (active)	–
COC1CC2C=C(C)/C=C/C=C/C(=O)NC(c3ccccc3)C/C=C/CCC(O)CC(=O)C2=C1O (configuration not stated)	-85.2% (active)	-89.9% (active)	-27.1% (active)	–	-91.1% (active)	-97.2% (active)	-89.3% (active)	-91.6% (active)	-80.9% (active)	–	-84.9% (active)	-95.7% (active)	-59.9% (active)	-93.3% (active)	-88% (active)	-87.7% (active)	–	-83.7% (active)	-89.8% (active)	-5.27% (active)
O=C(CCl)Nc1ccc(Cl)cc1	37.2%	62.4%	79.1%	0.303% (active)	–	30.3%	47.1%	38.3%	69.5%	101%	35.8%	79.7%	66.7%	62.4%	-7.72% (active)	–	26.3%	41.2%	–	–
[Cl][Sn]([c]1ccccc1)([c]1ccccc1)[c]1ccccc1	-87% (active)	-98.6% (active)	-76.5% (active)	-98.6% (active)	–	-88.7% (active)	-75.4% (active)	-76.1% (active)	-85% (active)	–	-28.9% (active)	-87.9% (active)	-92.7% (active)	-89.2% (active)	-87.8% (active)	–	-46% (active)	-81.4% (active)	-62.9% (active)	-25.3% (active)
O=[N+]([O-])c1ccc(Br)c([N+](=O)[O-])c1	36.6%	–	101%	99.1%	–	95.8%	103%	13.3%	101%	115%	90.1%	-18.2% (active)	102%	52.6%	-93.5% (active)	–	46.4%	75.4%	96.8%	–
CC(C)c1cc([N+](=O)[O-])cc([N+](=O)[O-])c1O	108%	–	107%	103%	–	98.4%	98.1%	93.7%	102%	110%	103%	85.8%	98.6%	103%	99%	–	103%	103%	94%	–
NNc1ccccc1	82.3%	93.2%	96.7%	103%	–	87.9%	40.4%	65.3%	107%	89.6%	97.3%	64%	42.3%	64.5%	65.4%	–	42.7%	96.9%	–	–
COC12c3c(C)cc(O)c4c(=O)occ(c34)C(=O)C1C13COC(=O)c4c(O)cc(C)c(c41)C(=O)C2C3OC(C)=O (configuration not stated)	100%	89.6%	97.6%	102%	–	111%	97.5%	104%	91.6%	–	102%	91.5%	110%	100%	156%	–	96.2%	105%	81.5%	–
